The text below walks through data of PubChem BioAssay.

Experiment [1] has as its system Wnt5a (protein binding on small-molecule microarray). The experiment can be described thus: Wnt5a binders on small-molecule microarray, primary screen, biophysical, 635/667 nm fluorescence (AID 1142).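 Note: fluorescence read at 667 nm with signal to noise per printed feature.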 The settings on record: 635 nm fluorescence, higher = more signal.
The nature of experiment [2]: cell viability in Huh7 cells, primary screen, cytotoxicity control for HCV replication inhibitor project, CellTiter-Glo luminescence, basal, 48 h (AID 1143).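 Note: Huh7 hepatoma cells carrying a hepatitis C replication reporter with no stimulus; test concentration not given here.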 The note with it: Huh7 HCV replicon, higher = more signal, called active from +8 up or from −8 down.
A short description of experiment [3]: P. aeruginosa biofilm formation inhibitors, primary screen, PAO1 strain, BacTiter-Glo luminescence, LB-PBS (AID 1144). The note with it: 12 h, higher = more signal.
Experiment [4] in a line: CREB reporter modulators without forskolin, primary screen, cell-based, PC12, CRE-LacZ reporter, unstimulated (AID 1145). The note with it: no forskolin, luminescence, 4.5 h, higher = more signal, called active from +8 up or from −8 down.
Experiment [5] in a line: CREB reporter modulators under forskolin, primary screen, cell-based, PC12, CRE-LacZ reporter, forskolin-stimulated (AID 1146).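 Note: PC12 cells with 6xCRE LacZ reporter stimulated by forskolin 10 µM; beta-galactosidase reporter signal reflecting CREB driven transcription.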 The settings on record: luminescence, 4.5 h, higher = more signal, called active from +8 up or from −8 down.
Experiment [6] deals with Streptavidin (Streptomyces avidinii) (UniProt P22629). The experiment can be described thus: streptavidin binders on small-molecule microarray, primary screen, artefact control for SMM compound annotation, biophysical, 635/667 nm fluorescence (AID 1147).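 Note: signal reflects streptavidin binding to arrayed compounds as a control protein.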 The settings on record: streptavidin binding, higher = more signal.
Streptavidin (Streptomyces avidinii), sequence (P22629 whole entry, looked up): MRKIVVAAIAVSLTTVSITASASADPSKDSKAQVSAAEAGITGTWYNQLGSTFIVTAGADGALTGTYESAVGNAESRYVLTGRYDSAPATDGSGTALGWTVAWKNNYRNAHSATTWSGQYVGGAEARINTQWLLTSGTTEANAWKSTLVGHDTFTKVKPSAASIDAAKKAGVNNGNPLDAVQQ
Experiment [7] is described as follows: small-molecule binders of probe aInhba, primary screen, biochemical, small-molecule microarray, 635/667 nm fluorescence (AID 1148).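 Note: score merges 667nm spot fluorescence with signal-to-noise for antibody binding to printed compounds.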 The note with it: higher = more signal.
Experiment [8] deals with Torsin-1A (Homo sapiens) (UniProt O14656). The experiment can be described thus: torsin A binders from cell lysate, primary screen, small-molecule microarray, wild-type, 635/667 nm (AID 1149). The settings on record: COS7 hTOR1A-WT lysate, 635 nm fluorescence, higher = more signal.
Torsin-1A (Homo sapiens), sequence (O14656 whole entry, looked up): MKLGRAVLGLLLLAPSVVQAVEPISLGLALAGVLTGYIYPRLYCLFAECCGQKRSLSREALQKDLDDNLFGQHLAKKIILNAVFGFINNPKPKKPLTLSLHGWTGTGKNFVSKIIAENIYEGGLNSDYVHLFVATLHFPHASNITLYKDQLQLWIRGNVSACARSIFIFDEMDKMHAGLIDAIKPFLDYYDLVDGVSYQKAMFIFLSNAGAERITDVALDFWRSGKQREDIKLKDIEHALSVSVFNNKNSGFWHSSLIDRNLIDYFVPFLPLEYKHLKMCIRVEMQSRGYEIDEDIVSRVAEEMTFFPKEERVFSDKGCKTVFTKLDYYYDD
For experiment [9] the target is unchanged. Kind of experiment: small-molecule binders of mutant TOR1A in lysate, primary screen, cell lysate, small-molecule microarray, COS7 lysate, 635/667 nm fluorescence (AID 1150).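 Note: score pools 667 nm emission and signal to noise measuring lysate protein binding.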 The settings on record: COS7 hTOR1A mutant lysate, 635 nm fluorescence, higher = more signal.
Experiment [10] deals with Sonic hedgehog protein (Shh). Kind of experiment: small-molecule binders of Shh protein, primary screen, biochemical, small-molecule microarray, 635/667 nm fluorescence (AID 1151).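 Note: Shh protein binding to compounds spotted on small-molecule microarray slides; score combines spot fluorescence intensity with signal-to-noise across triplicate slides.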 The note with it: small-molecule microarray binding, 635 nm fluorescence; higher = more signal.

SMILES strings stand for the structures. The source made the active and inactive calls. Unless noted, the rule behind the calls is not given here.

Regarding `COCCOC(=O)N1C(=O)[C@@]2(c3cc(C#CC4=CCCCC4)ccc31)[C@H](c1ccc(O)cc1)N1[C@H](c3ccccc3)[C@H](c3ccccc3)OC(=O)[C@H]1[C@@H]2C(=O)N1CCCCCCC1`, the composite z-score is 0.288 in experiment [1]; 1.29 in experiment [6]; 0.0818 in experiment [7]; 0.588 in the experiment with Torsin-1A (Homo sapiens) [8]; 0.594 in the experiment with Torsin-1A (Homo sapiens) [9]; 1.76 in experiment [10]. Moreover, the z-score is -3.42 (inactive) in experiment [2], -0.307 (inactive) in experiment [3], -1.01 (inactive) in experiment [4] and -1.09 (inactive) in [5].
Take `C=C(CCCC)/C(=C/C[C@H](OC(=O)c1ccncc1)c1cccc(OCCO)c1)c1cc(C(=O)OC)ccc1OC`: the composite z-score in [1] is 0.84; in experiment [6], 0.396; in experiment [7], -0.0695; with Torsin-1A (Homo sapiens) [8], 0.349; in the experiment with Torsin-1A (Homo sapiens) [9], 0.458; in experiment [10], 1.61. In addition, the z-score in experiment [2] was -5.25 (inactive); in [3], -0.536 (inactive); in experiment [4], 6.81 (inactive); in experiment [5] it was -0.802 (inactive).
`C=CCC(OC(C)=O)[C@@H]1[C@@H](N(Cc2cccc3ccccc23)C(=O)Cc2ccc(F)cc2)c2cc(OCCCO)ccc2N1C(=O)Cc1ccc2ccccc2c1` (stereo not given in full): the composite z-score is -0.0893 in [1]; -0.11 in [6]; -0.101 in experiment [7]; -0.52 with Torsin-1A (Homo sapiens) [8]; 0.169 with Torsin-1A (Homo sapiens) [9]; 0.332 in [10]. For the same molecule, the z-score in experiment [2] was -0.288 (inactive); in experiment [3] it was -0.688 (inactive); in [4], -0.36 (inactive); in [5], 1.17 (inactive).
Consider `CCOC(=O)C1=CCC(c2cccc3ccccc23)N(S(=O)(=O)c2ccc(C)cc2)C1` (stereo not given), for which the composite z-score is 0.204 in experiment [1]; 1.12 in experiment [6]; 0.201 in [7]; 0.334 in the experiment with Torsin-1A (Homo sapiens) [8]; 0.216 with Torsin-1A (Homo sapiens) [9]; -0.717 in experiment [10]. The z-score in [2] was -3.85 (inactive); in experiment [3], 0.00942 (inactive); in [4], -0.826 (inactive); in experiment [5] it was -0.0663 (inactive).
`CCOC(=O)C1=CC[C@@H](c2ccc(-c3ccc(OCc4ccccc4)cc3)c(OC)c2)N(S(=O)(=O)c2ccc(C)cc2)[C@H]1c1ccccc1`: the composite z-score in experiment [1] was determined as 0.0858; in [6] it was 1.67; in [7], 0.119; with Torsin-1A (Homo sapiens) [8], 0.277; in the experiment with Torsin-1A (Homo sapiens) [9], 0.518; in experiment [10] it was 1.15. For the same molecule, the z-score in experiment [2] is -2.32 (inactive); in experiment [3], -1.05 (inactive); in experiment [4] it was -0.489 (inactive); in experiment [5] it was 0.1 (inactive).
On to `CCCC=C(CCC)[C@@H](NC(=O)c1ccccc1)c1ccccc1`, for which the composite z-score in experiment [1] was -0.149; in experiment [6], 0.405; in experiment [7], 0.0968; with Torsin-1A (Homo sapiens) [8], -0.106; with Torsin-1A (Homo sapiens) [9], -0.0692; in [10], -0.289. Further, the z-score in [2] is -1.26 (inactive); in experiment [3] it was 0.202 (inactive); in experiment [4], -0.561 (inactive); in [5], 1.28 (inactive).
On to `CCCC=C(CCC)[C@@H](NS(=O)(=O)c1ccc(C(F)(F)F)cc1)c1ccc(-c2ccccc2)cc1`, for which the composite z-score in experiment [1] is 0.281; in [6], 0.991; in experiment [7], 0.0445; with Torsin-1A (Homo sapiens) [8], 0.059; with Torsin-1A (Homo sapiens) [9], 0.664; in [10] it was 0.618. Also, the z-score in experiment [2] was -2.08 (inactive); in experiment [3], 0.524 (inactive); in experiment [4] it was -0.372 (inactive); in [5], 0.486 (inactive).
For the molecule `O=C1OCC=C[C@H]2OC34C=CCN(Cc5ccccc5)C(=O)[C@H]3N(CCO)C(=O)[C@@H]4[C@@H]12` (stereo not given in full), the composite z-score in [1] was -0.744; in experiment [6], -1.09; in experiment [7], -0.307; with Torsin-1A (Homo sapiens) [8], -2.02; in the experiment with Torsin-1A (Homo sapiens) [9] it was -0.768; in experiment [10], -0.722. The z-score in experiment [2] is 0.154 (inactive); in [3], -0.992 (inactive); in [4] it was -1.31 (inactive); in [5] it was -0.773 (inactive).
In the case of `COc1ccc(-c2cc3c(c(-c4ccccc4)n2)[Si](C(C)C)(C(C)C)O[C@H]3c2ccccc2)cn1`, the composite z-score was 0.436 in experiment [1]; -0.207 in [6]; -0.0403 in [7]; 0.363 with Torsin-1A (Homo sapiens) [8]; -0.0308 in the experiment with Torsin-1A (Homo sapiens) [9]; 0.82 in experiment [10]. Moreover, the z-score is 0.0834 (inactive) in experiment [2], 0.0798 (inactive) in experiment [3], 0.0035 (inactive) in experiment [4] and 0.411 (inactive) in experiment [5].
On to `CC(C)[Si](OCC[C@H]1O[C@]2(C(=O)N(Cc3ccccc3)c3ccccc32)[C@@H](C)[C@@H]1[Si](C)(C)O)(C(C)C)C(C)C`, for which the composite z-score in experiment [1] was 0.0427; in experiment [6] it was -0.0546; in experiment [7], -0.171; with Torsin-1A (Homo sapiens) [8], 0.399; in the experiment with Torsin-1A (Homo sapiens) [9], -0.131; in experiment [10], 0.255. Moreover, the z-score was -0.555 (inactive) in experiment [2], 0.735 (inactive) in [3], 0.223 (inactive) in experiment [4] and -0.242 (inactive) in experiment [5].
For `C=C(CCCC)C(=O)CC[C@@H](OC(C)=O)c1ccccc1OCCO`, the composite z-score is -0.283 in experiment [1]; -0.484 in experiment [6]; -0.024 in experiment [7]; -0.0615 in the experiment with Torsin-1A (Homo sapiens) [8]; 0.915 in the experiment with Torsin-1A (Homo sapiens) [9]; 0.276 in experiment [10]. Besides, the z-score in experiment [2] is -3.08 (inactive); in experiment [3], -0.206 (inactive); in [4], 9.35 (active); in [5], -0.841 (inactive).
On to `CCCC=C(CCC)[C@@H](NC(=O)c1ccc(C(F)(F)F)cc1)c1ccccc1`, for which the composite z-score in experiment [1] was -0.191; in [6] it was 0.233; in experiment [7], 0.208; in the experiment with Torsin-1A (Homo sapiens) [8] it was 0.518; with Torsin-1A (Homo sapiens) [9] it was 0.199; in experiment [10] it was -0.634. Besides, the z-score is -3.91 (inactive) in [2], -0.383 (inactive) in experiment [3], 0.962 (inactive) in experiment [4] and -0.0536 (inactive) in experiment [5].
In the case of `O=C(CS)NCCCCCCNC(=O)[C@@H]1C[C@@H]2C(=O)N[C@@H](Cc3ccccc3)C(=O)N2[C@@H]1c1ccc(O)cc1`, the composite z-score in experiment [1] was determined as 0.588; in experiment [6], 0.226; in [7], 0.0503; in the experiment with Torsin-1A (Homo sapiens) [8] it was 1.12; with Torsin-1A (Homo sapiens) [9], 1.14; in [10], 1.86. The z-score is -0.345 (inactive) in [2], -0.75 (inactive) in experiment [3], -0.537 (inactive) in experiment [4] and -0.835 (inactive) in experiment [5].
As to `C=CC[C@@]1(C(=O)NCC(O)CO)N=C(c2ccc(OCCCO)cc2)O[C@@H]1c1ccccc1CN=[N+]=[N-]` (stereo not given in full), the composite z-score in experiment [1] is -0.233; in experiment [6] it was 0.0285; in experiment [7], 0.0705; with Torsin-1A (Homo sapiens) [8], 1.09; with Torsin-1A (Homo sapiens) [9], 2.13; in [10], -0.364. The z-score in experiment [2] was -1.74 (inactive); in [3], -0.427 (inactive); in experiment [4] it was -0.459 (inactive); in [5], -0.783 (inactive).
